Hits are enriched below; roughly 3.1% of the tested compounds scored in any of these assays.
p53null 32C kill – p53 null cell cytotoxicity, permissive temperature; H1299-neo p53 null cells, ATP luminescence, 24 h, 32C; hit rate 0.62% among 55,000; Potency, µM (titrated, usually from 46.1 µM), for the others: top-dose activity change, negative = cytotoxicity, actives largely listed as cytotoxic; AID 903;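 note: potency is the fitted concentration of half-maximal effect; 0% = DMSO only and -100% = full killing by 100 µM tamoxifen; nearly all actives have a fitted effect of over 55% in size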
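H1299-neo, 600 cells/well; overnight 37C; cpd up to 46 uM, 24 h at 32C; ATPlite luminescence after 20 min RT; normalized to DMSO (0%) and tamoxifen 100 uM (100% kill); Hill-fit AC50.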
pS6 MEF inh – inhibitors of mTORC1 signaling in Tsc2-/- p53-/- MEF cells. Tsc2-/- p53-/- MEF, phospho-rpS6 immunofluorescence/PI, 24 h. Potency, µM (series often up to 38.3 µM), without a hit: at the top dose activity change, negative = inhibition, most hits filed as inhibitors. hit rate 0.78% among 44,000;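 note: potency is the fitted concentration of half-maximal effect; plate controls were DMSO for no effect and rapamycin for full effect; nearly all actives have a fitted effect of over 50% in size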
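Cell-based qHTS: Tsc2-/- p53-/- MEF, 24 h cpd, 37 °C; fix/perm, anti-phospho-S6 Alexa-488 + PI; Acumen 488 nm scan; pS6/PI ratio, % positive cells; rapamycin 7.5 nM = inhibition ref; PI count = viability.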
p53null 39C kill – selectivity test: cytotoxicity in p53 null cells, nonpermissive temperature | Potency, µM (titrated, usually from 46.1 µM), for the others: at the highest dose activity, negative = cell killing, hits mostly cytotoxic | AID 904 | H1299 p53-null (neo) cells, 39C, ATPlite viability, 24 h | hit rate 0.97% among 55,000;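 note: potency is the fitted concentration of half-maximal effect; 0% = DMSO only and -100% = full killing by 100 µM tamoxifen; nearly all actives have a fitted effect of over 50% in size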
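Concentration-response (up to 46 uM) was run for 24 h at the nonpermissive 39C on H1299-p53A138V or H1299-neo cells. ATP content was measured with ATPlite luminescence. AC50 values were Hill-modeled after normalizing between DMSO and 100 uM tamoxifen killing.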
OvCa metastasis – inhibitors of ovarian cancer cell adhesion and invasion in omental model. SKOV3ip1-GFP adhesion/invasion on 3D omental model, fluorescence. Potency, µM (doses to about 45.8 µM), for inactives: at the highest dose activity change, negative = inhibition, actives largely listed as inhibitors. hit rate 0.1% among 46,000. AID 1963576;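 note: potency is the fitted concentration of half-maximal effect; plate controls were DMSO wells for no effect and tomatine positive control wells for full effect; nearly all actives have a fitted effect of over 65% in size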
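Adhesion/invasion was scored as fixed GFP-labeled SKOV3ip1 cell counts (488/509 nm), normalized to DMSO and tomatine controls. Cancer cells in serum-free medium, with four compound doses (0.36-46 umol/L), sat 2 hr at RT then 16 hr at 37 C on a 48 hr fibroblast/mesothelial/ECM culture.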
S16 viability – toxic to S16 Pmp22-F2sN Schwann cells; S16 Pmp22-F2sN Schwann cells viability, CellTiter-Glo, 24 h; Potency, µM (top dose mostly 57.5 µM), for the others: at the top dose activity change, negative = cytotoxicity, usual class: cytotoxic; hit rate 0.48% among 43,000; note: potency is the fitted concentration of half-maximal effect; % is set by controls: 0 for no effect and ±100 for the full control effect; nearly all actives have a fitted effect of over 65% in size
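Seed 500-1,000 S16 Pmp22-F2sN cells per well in phenol-red-free DMEM with 10% heat-inactivated FBS; pin-add 23 nL compound; incubate 24 h at 37C; add CellTiter-Glo, wait 15 min protected from light; read luminescence.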
PMP22 txn prim – modulators of PMP22 gene transcription in S16 Schwann cells | S16 Pmp22-F2sN Schwann cells (luciferase reporters placed in the Pmp22 gene), FLuc/NLuc coincidence luminescence, 24 h | Potency, µM (series often up to 57.5 µM), without a hit: at the top dose activity change, negative = inhibition, hits mostly inhibitors | hit rate 2% among 43,000; active = clear falling dose curves in both reporters; inconclusive = both reporters move, but less clearly or upward; inactive = either reporter flat; the % is the NLuc reporter signal; note: potency is the fitted concentration of half-maximal effect; % is set by controls: 0 for no effect and ±100 for the full control effect
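Luminescent read-out of sequential FLuc and NLuc signals from a reporter embedded in the Pmp22 3' UTR of S16 Schwann cells, taken after 24 h compound exposure at 37C; compounds reducing both signals score as inhibitors of expression.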
NLuc saturating – NanoLuc enzyme inhibition artifact for PMP22 screen; AID 1508638; shares compounds with PMP22 txn prim; Potency, µM (highest dose often 57.5 µM), inactives show at the highest dose activity change, negative = inhibition, usual class: inhibitors; hit rate 4% among 690; Secreted NLuc enzyme (filtered S16 cell medium), Nano-Glo luminescence; note: potency is the fitted concentration of half-maximal effect; % is set by controls: 0 for no effect and ±100 for the full control effect
NLuc Km counter – counter-screen for PMP22 expression modulators: NanoLuc inhibition at Km; shares compounds with PMP22 txn prim; hit rate 5% among 690; Potency, µM (highest dose often 57.5 µM), for the others: at the highest dose activity change, negative = inhibition, hits mostly inhibitors; secreted NLuc enzyme, coelenterazine luminescence, Km conditions; note: potency is the fitted concentration of half-maximal effect; % is set by controls: 0 for no effect and ±100 for the full control effect
FLuc ctr PMP22 – firefly luciferase enzyme inhibition artifact for PMP22 screen | shares compounds with PMP22 txn prim | purified P. pyralis FLuc, luminescence, 10 min | Potency, µM (series often up to 57.5 µM), for inactives: at the highest dose activity, negative = inhibition, actives largely listed as inhibitors | 690 tested, under 10 active | AID 1508640; note: % of control where 0% means no effect
Target sequence (P08659 whole entry, looked up): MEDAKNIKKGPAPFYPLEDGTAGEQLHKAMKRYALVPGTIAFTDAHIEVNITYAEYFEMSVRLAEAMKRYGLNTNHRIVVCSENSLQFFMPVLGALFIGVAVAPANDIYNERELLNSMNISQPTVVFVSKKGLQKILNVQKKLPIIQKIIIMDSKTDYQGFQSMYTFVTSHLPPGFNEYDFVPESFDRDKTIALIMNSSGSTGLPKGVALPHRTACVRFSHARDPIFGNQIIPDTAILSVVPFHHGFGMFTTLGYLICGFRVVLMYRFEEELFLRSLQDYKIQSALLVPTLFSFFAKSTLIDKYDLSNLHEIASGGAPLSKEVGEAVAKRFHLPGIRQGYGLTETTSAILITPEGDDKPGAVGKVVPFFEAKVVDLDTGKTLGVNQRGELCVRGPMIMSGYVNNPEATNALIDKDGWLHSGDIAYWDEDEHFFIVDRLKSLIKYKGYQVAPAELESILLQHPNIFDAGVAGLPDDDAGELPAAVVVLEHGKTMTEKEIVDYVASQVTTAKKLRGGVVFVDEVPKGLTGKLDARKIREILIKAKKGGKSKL
S16 viab conf – S16 Schwann cell cytotoxicity, confirmatory. shares compounds with PMP22 txn prim. S16 Schwann cells viability, CellTiter-Glo ATP luminescence, 24 h. Potency, µM (titrated, usually from 57.5 µM), inactives show at the top dose activity change, negative = viability loss, usual class: cytotoxic. hit rate 7% among 690. AID 1508641; note: potency is the fitted concentration of half-maximal effect; % is set by controls: 0 for no effect and ±100 for the full control effect
PMP22 txn cnf – confirmation of modulators of PMP22 gene transcription in S16 cells; shares compounds with PMP22 txn prim; S16 Schwann cells Pmp22-F2sN, dual luciferase, 24 h; Potency, µM (titrated, usually from 57.5 µM), for inactives: at the top dose activity change, negative = inhibition, usual class: inhibitors; hit rate 22% among 690; active = clear falling dose curves in both reporters; inconclusive = both reporters move, but less clearly or upward; inactive = either reporter flat; the % is the FLuc reporter signal; note: potency is the fitted concentration of half-maximal effect
PMP22 HiBiT cnf – confirmation of modulators of rat PMP22 protein expression | shares compounds with PMP22 txn prim | S16 Schwann cells Pmp22-HiBiT, luminescence, 48 h | Potency, µM (highest dose often 27.9 µM), for inactives: at the highest dose activity change, negative = inhibition, actives largely listed as inhibitors | 95 tested, under 10 active
Target sequence (P25094 whole entry, looked up): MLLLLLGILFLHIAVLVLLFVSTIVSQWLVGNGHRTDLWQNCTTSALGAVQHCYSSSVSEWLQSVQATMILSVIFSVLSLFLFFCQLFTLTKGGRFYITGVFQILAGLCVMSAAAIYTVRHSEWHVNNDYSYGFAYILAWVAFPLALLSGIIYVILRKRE
The depositor's hits bear a star; i = inactive; ? = inconclusive; . = no result given. Unless noted, calls come from the whole dose curve; as a rule, active = well fitted curve in the direction sought with a large enough effect; inconclusive = small, poorly fitted or top-dose-only effect, or another doubt; inactive = no such curve, though single readings can be large; an effect the other way counts as inactive or inconclusive.

SMILES	p53null 32C kill	pS6 MEF inh	p53null 39C kill	OvCa metastasis	S16 viability	PMP22 txn prim	NLuc saturating	NLuc Km counter	FLuc ctr PMP22	S16 viab conf	PMP22 txn cnf	others
O=c1cc(-c2cccc3c2Sc2ccccc2S3)oc(N2CCOCC2)c1	.	.	.	-13%	.	.	.	.	.	.	.
CCOc1cc(CNc2ccc(O)cc2)ccc1OCc1ccc(Cl)cc1	2%	?	?	-16%	?	7.8µM*	17µM*	19µM*	?	-5%	-40%
N=C1SC(=Cc2ccc(-c3ccc4c(c3)C(=O)NC4=O)o2)C(=O)N1c1ccc(Br)cc1	.	.	.	-17%	.	.	.	.	.	.	.
CCc1nnc(NC(=O)c2nc(S(C)(=O)=O)ncc2Cl)s1	6%	?	-11%	-8%	?	9.5µM*	?	?	-4%	?	14µM*	PMP22 HiBiT cnf=?
O=C(c1ccc(F)cc1)N1CCC[C@H](c2nc(-c3ccc(F)cc3)no2)C1	.	.	.	8%	.	.	.	.	.	.	.
COc1cccc(NC(=O)CCCn2c(=O)c3cccn3c3cccnc32)c1	-6%	3%	-13%	i	0%	?	?	?	0%	4%	?
CSc1ccc(C(=O)Nc2ccc(-c3nc4ccccc4s3)c(O)c2)cc1	-2%	0%	3%	-18%	1%	-33%	.	.	.	.	.
CCOC(=O)c1ccc(N2C(=O)c3[nH]nc(-c4ccc(C)cc4)c3C2c2ccc(O)c(OCC)c2)cc1 (configuration not stated)	27%	1%	28%	0%	-20%	13µM*	-12%	-13%	-3%	?	?	PMP22 HiBiT cnf=-17%
CCOCCc1nn2c(=O)cc(COC(=O)c3ccccc3NC(=O)c3ccccc3F)nc2s1	-4%	0%	3%	2%	5%	?	-5%	-1%	1%	-2%	-21%
CCOC(=O)c1ccc(N2C(=O)c3n[nH]c(-c4ccco4)c3C2c2ccc(O)c(OCC)c2)cc1 (configuration not stated)	8%	?	27%	-2%	?	?	.	.	.	.	.
COc1ccc(N2CCN(CCCNC(=O)Nc3ccccc3Cl)CC2)cc1	-11%	-9%	3%	-16%	-7%	-21%	.	.	.	.	.
Cc1ccc(OCc2ccc(-c3nc(C#N)c(N4CCC(C)CC4)o3)o2)cc1	-10%	2%	-14%	5%	2%	?	.	.	.	.	.
COc1cccc2cc(-c3nc(C4CCC(C(=O)O)CC4)n4ncnc(N)c34)[nH]c12 (configuration not stated)	.	.	.	-11%	.	.	.	.	.	.	.
COc1ccc(NC(=O)c2c(NCc3ccc(C)o3)sc3c2CCCCC3)c(OC)c1	25%	?	25%	-10%	-25%	14µM*	?	?	-23%	7%	?
COc1ccc2nc(NC(=O)c3nc(SCc4cccc(C)c4)ncc3Cl)sc2c1	1%	3%	-20%	i	4%	10µM*	-9%	5%	5%	?	?
CCCCCn1c(=N)n(CC(O)COc2cccc(C)c2)c2ccccc21 (configuration not stated)	?	3.7µM*	?	?	?	18µM*	-11%	4%	-3%	22µM*	16µM*
COc1c(C)c2c(c(O)c1CC=C(C)CCC(=O)O)C(=O)OC2	.	.	.	-8%	.	.	.	.	.	.	.
Cc1ccccc1Cn1c(=O)n(CC2CCC(C(=O)N3CCOCC3)CC2)c(=O)c2sccc21 (configuration not stated)	6%	0%	3%	4%	-8%	12µM*	-8%	6%	2%	-2%	-24%
C[N+]1(C)[C@@H]2C[C@@H](OC(=O)C(O)(c3cccs3)c3cccs3)C[C@H]1[C@@H]1O[C@@H]12	.	.	.	6%	.	.	.	.	.	.	.
Cc1ncc(CO)c2c1Oc1nc(-c3ccccc3)nc(SCC(=O)N3CCCCC3)c1C2	3%	-2%	-22%	7%	1%	12µM*	-5%	1%	2%	?	?
CC1=Nc2cc(C(=O)NCCc3ccc(Cl)cc3)ccc2Sc2c(C)ccc(C)c21	35%	-11%	?	i	-7%	7.8µM*	-5%	4%	2%	?	?
CC(=O)Nc1cccc(-c2nnc(SCC(=O)c3cc([N+](=O)[O-])ccc3Cl)o2)c1	10%	?	?	8%	-1%	14µM*	12µM*	7.7µM*	?	?	18µM*
Cn1cnc(=N)c2[nH]cnc21	.	.	.	-11%	.	.	.	.	.	.	.
Cc1c(CCOc2ccc(C(=O)O)cc2)c2cc(Cl)ccc2n1C(c1ccccc1)c1ccccc1	.	.	.	-5%	.	.	.	.	.	.	.
CCC(=O)C1=C(c2cccc([N+](=O)[O-])c2)N(C(=O)CC)n2c(nnc2-c2ccccc2)S1	-14%	-3%	19%	i	6%	3µM*	?	?	0%	16%	11µM*	PMP22 HiBiT cnf=-1%
C[C@@]1(C(=O)Nc2ccc(F)nc2)CCCN1c1nc(Nc2cc(C3CC3)[nH]n2)c2cccn2n1	.	.	.	-26%	.	.	.	.	.	.	.
CCOCCCn1c(=N)c(C(=O)NCC2CCCO2)cc2c(=O)n3cccc(C)c3nc21 (configuration not stated)	3%	-5%	13%	-2%	-7%	16µM*	-5%	-2%	5%	3%	?

Compound activity from PubChem BioAssay.
